Results published in the supplement of paper PMC11172423.

Tested on: Madurella mycetomatis MM55
Assay: growth relative to untreated control; higher = less inhibition, active = 20 or less
Conditions: 25 µM
Experimental: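 Hyphal fragments of M. mycetomatis MM55 or F. senegalensis CBS197.79 in RPMI 1640/MOPS were exposed to each MMV COVID Box or Global Health Priority Box compound at 100 or 25 µM for 7 days at 37 °C. Viability was read with MTS (490 nm, M. mycetomatis) or resazurin (600 nm, F. senegalensis), background-corrected with a medium-only control and expressed as % growth relative to the untreated growth control. Inhibition of more than 80% was taken as growth inhibition.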

SMILES | growth
O=[N+]([O-])/N=C1\NCCN1Cc1ccc(Cl)nc1 | 92.8% (inactive)
CC[C@@H](C(=O)[C@@H](C)[C@@H](O)[C@H](C)[C@@H]1O[C@@H]([C@@H](CC)C(=O)O)CC[C@@H]1C)[C@H]1O[C@]2(C=C[C@@H](O)[C@]3(CC[C@@](C)([C@H]4CC[C@](O)(CC)[C@H](C)O4)O3)O2)[C@H](C)C[C@@H]1C | 124% (inactive)
CC(C)(C#N)NC(=O)c1cc(Cl)cc(Cl)c1NC(=O)c1cc(Cl)nn1-c1ncccc1Cl | 104% (inactive)
CC[C@H]1CN2CCc3cc(OC)c(OC)cc3[C@@H]2C[C@@H]1C[C@H]1NCCc2cc(OC)c(OC)cc21 | 84.8% (inactive)
CN(c1cc(NC(=O)c2ccc(F)cc2)ccn1)C1CCN(Cc2cccc(F)c2)CC1 | 5.69% (active)
CC(c1ccc(C(F)(F)F)nc1)S(C)(=O)=NC#N (stereo not given) | 71.6% (inactive)
Clc1cc(Cl)cc(Nc2nc3cnc(NC4CCCC4)cc3n2C2CCNC2)c1 (stereo not given) | 7.86% (active)
CC(C)(C)Nc1cc2c(cn1)nc(Nc1cc(Cl)cc(C(F)(F)F)c1)n2C1CCNC1 (stereo not given) | 8.45% (active)
CCOCn1c(-c2ccc(Cl)cc2)c(C#N)c(Br)c1C(F)(F)F | 30.1% (inactive)
CN(C)CCn1c(Nc2cc(Cl)cc(C(F)(F)F)c2)nc2cnc(NC3CCC3)cc21 | 80.9% (inactive)
ClC1=C(Cl)[C@@]2(Cl)[C@H]3C[C@@H](Cl)[C@H](Cl)[C@H]3[C@@]1(Cl)C2(Cl)Cl | 104% (inactive)
COc1ccc(Cc2nccc3cc(OC)c(OC)cc23)cc1OC | 78% (inactive)
O=C(NC(=O)c1ccccc1Cl)Nc1ccc(OC(F)(F)F)cc1 | 106% (inactive)
NCCc1cn(S(=O)(=O)c2c(Cl)nc3sccn23)c2ccccc12 | 79.9% (inactive)
CNC(=O)Oc1cccc2ccccc12 | 95.8% (inactive)
CN1COCN(Cc2cnc(Cl)s2)/C1=N/[N+](=O)[O-] | 87.9% (inactive)
CC(C)Nc1cc2c(cn1)nc(Nc1cc(Cl)cc(C(F)(F)F)c1)n2C1CCNC1 (stereo not given) | 7.15% (active)
COc1cc(/C=N/c2c(SC(F)(F)F)c(C#N)nn2-c2c(Cl)cc(C(F)(F)F)cc2Cl)ccc1O | 21% (inactive)
CC(F)c1ncnc(NCCc2ccc(OC(F)(F)F)cc2)c1Cl (stereo not given) | 11% (active)
CNCCn1c(Nc2cc(Cl)cc(C(F)(F)F)c2)nc2cnc(NC3CC(F)(F)C3)cc21 | 22.2% (inactive)

Same assay, conditions: 100 µM

SMILES | growth
O=[N+]([O-])/N=C1\NCCN1Cc1ccc(Cl)nc1 | 98.3% (inactive)
CC[C@@H](C(=O)[C@@H](C)[C@@H](O)[C@H](C)[C@@H]1O[C@@H]([C@@H](CC)C(=O)O)CC[C@@H]1C)[C@H]1O[C@]2(C=C[C@@H](O)[C@]3(CC[C@@](C)([C@H]4CC[C@](O)(CC)[C@H](C)O4)O3)O2)[C@H](C)C[C@@H]1C | 70.3% (inactive)
CC(C)(C#N)NC(=O)c1cc(Cl)cc(Cl)c1NC(=O)c1cc(Cl)nn1-c1ncccc1Cl | 116% (inactive)
CC[C@H]1CN2CCc3cc(OC)c(OC)cc3[C@@H]2C[C@@H]1C[C@H]1NCCc2cc(OC)c(OC)cc21 | 43.6% (inactive)
CN(c1cc(NC(=O)c2ccc(F)cc2)ccn1)C1CCN(Cc2cccc(F)c2)CC1 | 9.07% (active)
CC(c1ccc(C(F)(F)F)nc1)S(C)(=O)=NC#N (stereo not given) | 173% (inactive)
Clc1cc(Cl)cc(Nc2nc3cnc(NC4CCCC4)cc3n2C2CCNC2)c1 (stereo not given) | 6.79% (active)
CC(C)(C)Nc1cc2c(cn1)nc(Nc1cc(Cl)cc(C(F)(F)F)c1)n2C1CCNC1 (stereo not given) | 7.09% (active)
CCOCn1c(-c2ccc(Cl)cc2)c(C#N)c(Br)c1C(F)(F)F | 6.93% (active)
CN(C)CCn1c(Nc2cc(Cl)cc(C(F)(F)F)c2)nc2cnc(NC3CCC3)cc21 | 104% (inactive)
ClC1=C(Cl)[C@@]2(Cl)[C@H]3C[C@@H](Cl)[C@H](Cl)[C@H]3[C@@]1(Cl)C2(Cl)Cl | 130% (inactive)
COc1ccc(Cc2nccc3cc(OC)c(OC)cc23)cc1OC | 83.4% (inactive)
O=C(NC(=O)c1ccccc1Cl)Nc1ccc(OC(F)(F)F)cc1 | 112% (inactive)
NCCc1cn(S(=O)(=O)c2c(Cl)nc3sccn23)c2ccccc12 | 2.9% (active)
CNC(=O)Oc1cccc2ccccc12 | 85.3% (inactive)
CN1COCN(Cc2cnc(Cl)s2)/C1=N/[N+](=O)[O-] | 126% (inactive)
CC(C)Nc1cc2c(cn1)nc(Nc1cc(Cl)cc(C(F)(F)F)c1)n2C1CCNC1 (stereo not given) | 6.36% (active)
COc1cc(/C=N/c2c(SC(F)(F)F)c(C#N)nn2-c2c(Cl)cc(C(F)(F)F)cc2Cl)ccc1O | 53.9% (inactive)
CC(F)c1ncnc(NCCc2ccc(OC(F)(F)F)cc2)c1Cl (stereo not given) | 10.1% (active)
CNCCn1c(Nc2cc(Cl)cc(C(F)(F)F)c2)nc2cnc(NC3CC(F)(F)C3)cc21 | 6.62% (active)
